Assay results reported in PMC4336329 (PLoS ONE, 2015).
In all, about 310,000 compounds went through this assay and about 14,000 (4.5%) showed an effect of 50% or more. The effect is printed as a negative number. The entries come from a sample that favours strong results as a whole.

These compounds were tested against human ether-à-go-go-related gene (hERG) potassium channel (human, UniProt Q12809) (assay: primary screen, population patch clamp on CHO cells stably expressing hERG; higher = less effect of the substance).
Chain of human ether-à-go-go-related gene (hERG) potassium channel (Q12809 whole entry, looked up): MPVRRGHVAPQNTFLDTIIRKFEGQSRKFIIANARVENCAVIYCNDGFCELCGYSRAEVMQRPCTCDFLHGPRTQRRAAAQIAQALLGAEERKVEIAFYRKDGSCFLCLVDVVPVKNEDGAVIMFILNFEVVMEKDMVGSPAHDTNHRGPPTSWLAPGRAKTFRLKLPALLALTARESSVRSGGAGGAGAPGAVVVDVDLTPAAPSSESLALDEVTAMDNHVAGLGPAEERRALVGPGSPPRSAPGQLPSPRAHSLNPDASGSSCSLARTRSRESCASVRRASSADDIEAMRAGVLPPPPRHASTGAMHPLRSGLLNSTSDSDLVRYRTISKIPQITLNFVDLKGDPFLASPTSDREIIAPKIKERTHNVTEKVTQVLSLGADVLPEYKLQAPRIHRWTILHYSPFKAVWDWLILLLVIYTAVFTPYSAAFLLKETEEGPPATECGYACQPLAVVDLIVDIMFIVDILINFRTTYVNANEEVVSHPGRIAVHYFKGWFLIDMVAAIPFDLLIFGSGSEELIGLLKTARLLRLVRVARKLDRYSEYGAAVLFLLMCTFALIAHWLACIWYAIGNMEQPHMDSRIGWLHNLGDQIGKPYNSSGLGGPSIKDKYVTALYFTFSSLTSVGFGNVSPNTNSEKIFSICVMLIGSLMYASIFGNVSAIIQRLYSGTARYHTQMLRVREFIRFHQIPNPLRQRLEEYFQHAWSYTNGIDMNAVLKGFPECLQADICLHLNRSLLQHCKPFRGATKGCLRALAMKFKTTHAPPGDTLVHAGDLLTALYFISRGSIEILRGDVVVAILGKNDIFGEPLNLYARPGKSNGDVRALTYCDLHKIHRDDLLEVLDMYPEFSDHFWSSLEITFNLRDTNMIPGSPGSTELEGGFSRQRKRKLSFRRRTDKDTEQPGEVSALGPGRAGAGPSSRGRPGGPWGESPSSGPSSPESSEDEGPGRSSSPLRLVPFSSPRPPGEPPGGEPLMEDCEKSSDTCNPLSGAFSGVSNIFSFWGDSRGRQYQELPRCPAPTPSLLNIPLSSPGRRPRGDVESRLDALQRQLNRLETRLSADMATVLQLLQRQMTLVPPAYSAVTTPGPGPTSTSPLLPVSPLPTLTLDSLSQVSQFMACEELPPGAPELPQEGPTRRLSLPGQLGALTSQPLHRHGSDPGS
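Also: peak tail current of the secondary pulse compared with the same well before compound.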

| SMILES | hERG current change (%, negative = inhibition) at 10uM |
| --- | --- |
| Cc1ccc(-n2c(=O)c3sccc3n(CC(=O)NC3CCCCC3)c2=O)cc1 | 9.86% |
| CCn1cc(CN2CCC(n3nccc3NC(=O)c3ccc(OC)cc3)CC2)cn1 | -4.16% |
| O=C1CCN(Cc2ccccc2)CCN1[C@H](CSc1ccccc1)c1ccccc1 | -44.7% |
| O=[N+]([O-])c1ccc(NCc2ccncc2)cc1 | -3.55% |
| O=[N+]([O-])c1ccc(-n2nnnc2-c2ccccc2)c([N+](=O)[O-])c1 | 6.9% |
| O=C(c1ccc(Cl)s1)N1CCCC1 | -0.0803% |
| CCC1CCCCN1CCCNC(=O)CS(=O)Cc1nc(-c2ccc(OC)c(OC)c2)oc1C (stereo not shown) | 5.21% |
| CCCN(CCC)S(=O)(=O)c1cc(Br)cc2c1N(C(=O)CC)CC2 | -2.75% |
| O=C(COc1ccc(Cl)cc1)Nc1ccc2oc(=O)ccc2c1 | 3.7% |
| Cc1c(NC(=O)C2(C)CCCCC2)c(=O)n(-c2ccccc2)n1C | 6.22% |
| O=C(NCC1CCN(Cc2ccccc2F)CC1)C1CCCN(c2ncnc3c2nc2n3CCCCC2)C1 (stereo not shown) | -8.94% |
| Cc1ccc(OCc2cc(C(=O)N3CC4C[C@@H]5CC3C[C@H](C4)C5)no2)cc1C | 15.7% |
| O=C(N/N=C/c1ccsc1)c1ccc2ccccc2n1 | -2.2% |
| CCc1ccc(S(=O)(=O)Nc2cc3c(cc2N2CCOCC2)n(C)c(=O)c(=O)n3C)cc1 | -32.1% |
| Cc1cc2ccccc2c(=O)[nH]1 | 16.5% |
| CCCCCc1cc(=O)oc2c(C(CCN3CCCC(C)C3)c3ccc4c(c3)OCO4)c(OC)cc(OC)c12 (stereo not shown) | -7.33% |
| O=C(O)C(=O)O.O=C(c1ccccc1)c1ccc(OCCCN2CCCC2)cc1 | -70.6% |
| Nc1cc(-c2ccccc2)ccc1O | 22.5% |
| O=C(Nc1ccccc1)Nc1cc(S(=O)(=O)N2CCOCC2)ccc1N1CCCC1 | -71% |
| C#CCOCCOCCOCCNc1nc(N2CCN(C(=O)CCCCCCCCCCNC(=O)[C@H](CO)n3cc(CCCSC)nn3)CC2)nc(N2CCN(C(=O)CCCCCCCCCCNC(=O)[C@H](CO)n3cc(CCCSC)nn3)CC2)n1 | 4.57% |
| COC(=O)C1=C(C)NC(C)=C(C(=O)O[C@@H]2CCCN(Cc3ccccc3)C2)[C@@H]1c1cccc([N+](=O)[O-])c1.Cl | 9.68% |
| CCCCCn1c(SCCC(C)C)nc2c1c(=O)[nH]c(=O)n2C | -11.9% |

| SMILES | hERG current change (%, negative = inhibition) at 10uM |
| --- | --- |
| COc1ccc2c(c1OC)C(=O)OC2Nc1nc(-c2ccc(-c3ccccc3)cc2)cs1 (stereo not shown) | 17% |
| Cc1ccc(SCc2ccc(C(=O)NCc3cccnc3)cc2)cc1 | 3.85% |
| Cl.OC(CN1CCCCC1)Cn1c(C(F)(F)F)nc2ccccc21 (stereo not shown) | 4.06% |
| CCN1CCN(CC(=O)c2c[nH]c3ccc(C)cc23)CC1 | -4.16% |
| Cc1ccc2c(CN3CCC(C)CC3)cc(=O)oc2c1 | -50% |
| COc1cc(OC)c2c(-c3ccccc3)cc(=O)oc2c1C(CCN1CCCC(C)C1)c1ccc(N(C)C)cc1 (stereo not shown) | -30% |
| C/C(=N\NC(=O)c1cccs1)C(C)(C)C | 5.21% |
| O=C1CCC(c2ccc3c(c2)CCC3)=NN1 | 17.3% |
| CCC1CCCCN1C(=O)CCc1nnc(C2CCCCC2)o1 (stereo not shown) | -55% |
| CCc1ccc(S(=O)(=O)Nc2cc3c(cc2N2CCCCC2)n(C)c(=O)c(=O)n3C)cc1 | -85.6% |
| CCN1CCN(Cc2cc(Br)ccc2O)CC1 | -22.7% |
| COc1ccc(-n2nc(C(=O)NCC(=O)NC(C)C)c3ccccc3c2=O)cc1Cl | 4.05% |
| O=C(c1ccco1)N1CCN(c2ncnc3c(-c4ccc(Cl)cc4)nsc23)CC1 | 4.82% |
| Cc1ccccc1NC(=S)N(CCCN1CCC(C)CC1)Cc1ccco1 | -47.9% |
| COC(=O)c1ccc(SCc2cnc(Cl)s2)cc1 | 1.27% |
| Cc1ccc(-c2noc(CSc3nnc(-c4ccccc4)n3C)n2)cc1 | -3.5% |
| COCCNC(=S)N(CCCN(C)C)Cc1cc2cc3c(cc2[nH]c1=O)OCCO3 | 24.9% |
| COc1ccc(-c2nc(SCC(=O)N3CCOCC3)n[nH]2)cc1 | -4.25% |
| O=C(CCCc1nc2ccccc2s1)N1CCN(S(=O)(=O)c2cccs2)CC1 | -11.9% |
| O=C(CSC1=NNC(c2ccccn2)S1)Nc1cccc(Cl)c1 (stereo not shown) | 12.6% |
| O=C(c1ccco1)N1CCN(c2c([N+](=O)[O-])nn(-c3cccc(Cl)c3)[n+]2[O-])CC1 | -38.1% |
| Oc1ccc(/C=N/Nc2nc(N3CCCC3)nc(N3CCCC3)n2)cc1O | 2.71% |

| SMILES | hERG current change (%, negative = inhibition) at 10uM |
| --- | --- |
| Cc1ccc(-n2c(C)c(C)c3c(NCCO)ncnc32)cc1 | 6.27% |
| Cc1ccc(Cn2cc(S(=O)(=O)c3ccc(C(C)C)cc3)c(=O)c3cc4c(cc32)OCO4)cc1 | -8.58% |
| O=C(O)CC(CC(=O)Nc1ccc(C(=O)O)cc1)c1ccccc1 (stereo not shown) | 12.9% |
| CCC(C(=O)NCCN1CCOCC1)n1c2ccccc2c2nc(=O)cc(C)n21 (stereo not shown) | 23.1% |
| CC(=O)N1c2ccc(S(=O)(=O)NCC3CCC(C(=O)N4CCCCC4)CC3)cc2CC1C (stereo not shown) | 12.2% |
| COc1ccccc1Oc1nc(C)c(C(C)=O)cc1C#N | 14.8% |
| CCc1nn(CC(=O)NCCCN(Cc2ccccc2)C(C)C)c(=O)c2cc3sccc3n12 | -43.8% |
| COc1ccc(CC(=O)Nc2cccc(-c3ccc4nnc(C)n4n3)c2)cc1 | -54.1% |
| O=C(c1ccco1)N1CCN(c2nc(-c3ccc(F)cc3)cs2)CC1 | -34.9% |
| O=C(COc1ccccc1Cl)Nc1ccc(S(=O)(=O)N2CCOCC2)cc1 | 15.4% |
| CCCCN(CCCC)CCCN1CC(=O)N2[C@@H](Cc3c([nH]c4ccccc34)C2(C)C)C1=O | -73.2% |
| O=c1c2ccccc2nc(/C=C/c2ccccc2)n1CCCO | -8.23% |
| CCOC(=O)C1(CCOc2ccccc2)CCN(Cc2cccc(OC)c2)CC1 | -76.1% |
| CCCOc1ccc(NC(=O)C2CC(=O)N3CCCN=C3S2)cc1 (stereo not shown) | -11% |
| Cc1c(NC(=O)COC(=O)C2CC3C=CC2C3)c(=O)n(-c2ccccc2)n1C (stereo not shown) | 13.2% |
| NC(=O)C1=C[C@@H](c2coc3ccccc3c2=O)C[C@@H](OCc2ccc(CO)cc2)O1 | -31% |
| CCOC(=O)c1c(C)cc(C)n2c1nc1ccccc12 | -38.8% |
| O=C1CC2(CCN(C(=O)c3c(F)cccc3F)CC2)Oc2ccccc21 | -34.2% |
| CC(=O)N/C(=C\c1ccccc1)C(=O)OCc1ccc(F)cc1 | -0.974% |
| OCCN1CCN(c2nc(-c3ccccc3)nc3c2oc2ccccc23)CC1 | -6.34% |
| CC(C)Oc1cccc(C(=O)C2CCCN(C(=O)c3cc(C4CC4)[nH]n3)C2)c1 (stereo not shown) | -19.9% |
| COCC1CCN(Cc2cn(C)nc2-c2cccc(Cl)c2)C1 (stereo not shown) | -2.21% |

| SMILES | hERG current change (%, negative = inhibition) at 10uM |
| --- | --- |
| O=C(c1ccc(Br)cc1)N1CCC(C(=O)N2CCN(Cc3ccccc3)CC2)CC1 | -60.1% |
| C=CCn1cc(C(=O)NCCOC)c(=O)c2cc(S(=O)(=O)N3CCCCCC3)ccc21 | -65.8% |
| c1ccc(-c2oc3ncnc(NCCCn4ccnc4)c3c2-c2ccccc2)cc1 | -69.9% |
| O=C(CN1CCOc2ccccc21)NCc1cccs1 | 8.26% |
| CC1CCCCN1S(=O)(=O)c1ccc(C(=O)N(CCCN(C)C)c2nc3cc4c(cc3s2)OCO4)cc1.Cl (stereo not shown) | -81.1% |
| CCC(C)N(C)C1CCN(C(=S)Nc2cccc(SC)c2)CC1 (stereo not shown) | -45.8% |
| O=C(COC(=O)/C=C/C(=O)OCC(=O)Nc1ccccc1F)Nc1ccccc1F | 12.9% |
| O=C(Nc1c2c(nn1-c1ccccc1)CS(=O)(=O)C2)C1CCCC1 | -0.437% |
| Cc1c(NC(=O)CSCc2ccccc2)cccc1C(=O)O | 18% |
| COc1ccccc1OCC(O)CN1CCN(C(=O)c2ccccc2)CC1.Cl (stereo not shown) | 1.39% |
| CCC1C(=O)NCCN1C(=O)CCc1nnc(CCc2ccc(OC)cc2)o1 (stereo not shown) | 21.9% |
| Cc1ccc(NC(=O)Cc2n[nH]c(=O)c3ccccc23)cc1S(=O)(=O)N1CCCCCC1 | -51.5% |
| CCCc1cc(=O)oc2cc(C)cc(OCC(=O)NCc3ccncc3)c12 | -69.5% |
| O=C1NC(=Nc2ccccc2Cl)S/C1=C\c1cccc([N+](=O)[O-])c1 | -0.316% |
| O=C1CCC([N+](=O)[O-])C(C2CC=CCC2)N1 (stereo not shown) | 4.76% |
| Cc1cc(C)c(NC(=S)N(CCN2CCCCC2)Cc2ccco2)c(C)c1 | -37.9% |
| COc1cc(C(=O)NCC(=O)N/N=C/c2c(C)[nH]c3ccccc23)cc(OC)c1OC | 15.7% |
| CCOC(=O)C1(CC2CC2)CCN(Cc2cn[nH]c2-c2cccc(F)c2)CC1 | -91.6% |
| COc1ccc(OCCC(=O)OCC(=O)NC(=O)NC2CCCCC2)cc1 | 13.2% |
